Source: PubChem BioAssay (NCATS)
Results filed as inconclusive are left out. Activity calls are given as the source filed them. Unless noted, the call rests on the fitted dose curve; in most records, active means well fitted curve in either direction with a large enough effect (not every such curve was filed as active); inconclusive means small, poorly fitted or top-dose-only effect, or another doubt; inactive means flat fitted curve, though single readings scatter.

How the values were obtained:
[1] = biological target: Lysosomal acid glucosylceramidase (Homo sapiens) (UniProt P04062); test: Glucocerebrosidase-p2 (AID 348; in the data active means potency below about 10 µM; further: potency means the concentration at half of the fitted maximal effect); conditions: purified GBA, blue fluorogenic substrate, 40 min
In short: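 Normal human glucocerebrosidase (0.2 nM) with blue fluorogenic substrate (80 uM final) in citrate/phosphate pH 5.9 with 10mM sodium taurocholate, 0.01% tween-20; 40 min RT, NaOH/glycine stop; fluorescence Ex 365/Em 440; AC50 from a titration from 0.6 nM upwards.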

[2] = AP1 Signaling Pathway (AID 357); conditions: ME-180 AP-1-bla reporter, EGF-induced, beta-lactamase ratio, 5 h; at 7.69 µM (top of the series) unless noted; further: on the % scale 0 is the no-effect control and ±100 the full control effect
In short: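 AP-1-bla ME-180 cells with beta-lactamase reporter under AP-1 response element, stimulated with EC50 EGF; compounds titrated, 5 hours at 37 degrees Celsius. CCF4 read at 460/530 nm ratio; positive and negative modulators judged by AC50.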

[3] = biological target: Cytochrome P450 1A2 (Homo sapiens) (UniProt P05177); test: p450-cyp1a2 (AID 410; calls by dose curve; further: potency means the concentration at half of the fitted maximal effect;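 on activity change, negative = inhibition: -100% = full effect of reference inhibitor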); conditions: recombinant CYP1A2, luciferin-ME demethylation, luminescence; series mostly up to 11.4 µM
In short: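 Read-out is luminescence from luciferin produced by CYP1A2 demethylation of Luciferin-ME (100uM, at Km). Detection reagent stopped the 60 min NADPH-dependent reaction; signals were normalized to 57 uM furafylline.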

[4] = Stat Signaling Pathway (AID 446); conditions: ME-180 SIE beta-lactamase reporter, IL-6 stimulated, 5 h; at 7.69 µM (top of the series) unless noted;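 further: ME-180 cervical cancer cells given 40 pM IL-6 alongside compound; SIE-controlled beta-lactamase reporter measured as 460/530 nm FRET emission ratio; on the % scale 0 is the no-effect control and ±100 the full control effect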
In short: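 Normalization used AC90 stimulation (300 pM IL-6) and AC90 inhibition (125 nM pan-JAK inhibitor at 40 pM IL-6). The underlying signal is SIE-driven beta-lactamase in ME-180 cells after 5 h IL-6 exposure with compound.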

[5] = biological target: Glucocorticoid receptor (Homo sapiens) (UniProt P04150); test: GR-GFP Redistribution (AID 450;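 active means compounds whose dose series gives a full or clear partial fitted curve of increased nuclear translocation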; further: potency means the concentration at half of the fitted maximal effect); conditions: U2OS GR-GFP nuclear translocation, laser cytometry, 2 h
[6] = biological target: Glucocorticoid receptor (Homo sapiens) (UniProt P04150); test: GR-EFC Redistribution (AID 451; calls by dose curve; further: potency means the concentration at half of the fitted maximal effect); conditions: CHO-K1 GR-EFC translocation, beta-gal luminescence, 2 h
In short: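 CHO-K1 cells stably expressing nuclear-localized β-gal enzyme acceptor and GR fused C-terminally to the enzyme donor fragment; ligand-driven nuclear translocation restores β-gal by complementation. Compounds titrated up to 46 uM final, 2 h at 37 °C; luminescence read.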

[7] = biological target: Mitogen-activated protein kinase 10 (Mus musculus) (UniProt Q61831); test: JNK3 AlphaScreen Assay (AID 530); conditions: JNK3 lysate, c-Jun phosphorylation; series mostly up to 11.4 µM;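 further: kinase came from lysate of stimulated human HepG2 cells; signal reports phosphorylation of biotinylated GST-cJun 1-79 at Ser73 with 10 µM ATP; on the % scale 0 is the no-effect control and ±100 the full control effect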
In short: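 Biotinylated GST-cJun(1-79) served as substrate for JNK3 in HepG2 lysates stimulated with IL-1beta and TNF-alpha. ATP was 10 uM final, pH 7.6. Ser73 phosphorylation was quantified by AlphaScreen (680 nm excitation).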

[8] = biological target: 3',5'-cyclic-AMP phosphodiesterase 4B (Homo sapiens) (UniProt Q07343); test: qHTS Assay for Inhibitors of PDE-IV (AID 607; active means well fitted activation curve with a large enough effect in the main read-out, with a control signal flat, not every such curve was filed as active; further: % of control where 0% means no effect); conditions: HEK293 ACTOne CNG channel cells, membrane potential fluorescence; series mostly up to 22.9 µM
In short: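 HEK293 ACTOne cells with CNG channel (1000/well), endogenous PDE4; membrane potential dye, compounds up to 22.9 uM final. Fluorescence Ex 535/Em 590; RO 20-1724 (100 uM final) as reference.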

[9] = biological target: Cytochrome P450 2C19 (Homo sapiens) (UniProt P33261); test: qHTS Assay for Inhibitors and Substrates of Cytochrome P450 2C19 (AID 899; active means well fitted curve in the direction sought with a large enough effect; an effect the other way counts as inactive or inconclusive; further: nearly all actives have a fitted effect of over 60% in size; further: potency means the concentration at half of the fitted maximal effect; on activity, negative = inhibition: on the % scale 0 is the no-effect control and ±100 the full control effect); conditions: recombinant CYP2C19, luciferin-H EGE luminescence; series mostly up to 11.4 µM
In short: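 NADPH-dependent conversion of Luciferin-H EGE (10uM, at KM) by 5nM enzyme in 50mM KPO4, 60 min at 37C following 10 min compound preincubation. Stopped with luciferin detection buffer; luminescence read after 20 min.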

[10] = biological target: Cytochrome P450 2C9 (Homo sapiens) (UniProt P11712); test: qHTS Assay for Inhibitors and Substrates of Cytochrome P450 2C9 (AID 883; active means well fitted curve in the direction sought with a large enough effect; an effect the other way counts as inactive or inconclusive; further: nearly all actives have a fitted effect of over 60% in size; further: potency means the concentration at half of the fitted maximal effect); conditions: recombinant CYP2C9, luciferin-H luminescence, 60 min; series mostly up to 11.4 µM
In short: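 A luminogenic readout tracked human CYP2C9 (10nM) converting deoxyluciferin (100uM, at KM) in 25mM KPO4 during 60 min at 37C with regenerated NADPH. Values normalized to 57uM sulphaphenazole as complete inhibition.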

[11] = biological target: Cytochrome P450 3A4 (Homo sapiens) (UniProt P08684); test: qHTS Assay for Inhibitors and Substrates of Cytochrome P450 3A4 (AID 884; active means well fitted curve in the direction sought with a large enough effect; an effect the other way counts as inactive or inconclusive; further: potency means the concentration at half of the fitted maximal effect; nearly all actives have a fitted effect of over 50% in size); conditions: recombinant CYP3A4, Luciferin-PPXE luminescence; series mostly up to 57.1 µM
In short: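 Luminescent readout of luciferin produced by CYP3A4 (20 nM) dealkylation of Luciferin-PPXE, 25 uM (its KM). NADPH-driven reaction ran 60 min at RT after 10 min compound preincubation; data scaled to 57 uM ketoconazole as 100% inhibition.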

[12] = biological target: Cytochrome P450 3A4 (Homo sapiens) (UniProt P08684); test: qHTS Assay for Activators of Cytochrome P450 3A4 (AID 885; active means well fitted curve in the direction sought with a large enough effect; an effect the other way counts as inactive or inconclusive; further: nearly all actives have a fitted effect of over 65% in size); conditions: recombinant CYP3A4, Luciferin-PPXE luminescence, 60 min; series mostly up to 11.4 µM
In short: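 Human CYP3A4 dealkylates Luciferin-PPXE to luciferin, which luciferase detection converts to light. Substrate was at its KM (25uM), buffer 200mM KPO4, reaction 60 min at RT.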

[13] = biological target: Cytochrome P450 2D6 (Homo sapiens) (UniProt P10635); test: qHTS Assay for Inhibitors and Substrates of Cytochrome P450 2D6 (AID 891; active means well fitted curve in the direction sought with a large enough effect; an effect the other way counts as inactive or inconclusive; further: nearly all actives have a fitted effect of over 60% in size; further: potency means the concentration at half of the fitted maximal effect); conditions: recombinant CYP2D6, luciferin-ME EGE luminescence; series mostly up to 11.4 µM
In short: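 Luminescent read-out of luciferin formed by 5 nM human CYP2D6 demethylating 30 uM Luciferin-ME EGE (Km level) over 60 min at room temperature after NADPH regeneration addition. Data normalized to full inhibition by 1.43 uM quinidine.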

[14] = qHTS Assay for Identification of Small Molecule Agonists for Hypoxia Response Element Signaling Pathway (AID 914; active means well fitted activation curve with a large enough effect in the signal ratio, with a control signal flat, not every such curve was filed as active; the % refers to the signal ratio; further: % of control where 0% means no effect); conditions: ME-180 (cervical carcinoma) HRE-bla reporter, beta-lactamase ratio, CoCl2, 17 h; activation: hits give high values
In short: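 qHTS titration; ME-180 HRE-bla cells; EC50 CoCl2 co-treatment, 17 h at 37 degrees Celsius; CCF4 dye, ex 405nm, em 460nm and 530nm; %Activity from ratio; AC50.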

Cytochrome P450 2D6 (Homo sapiens), sequence (P10635 whole entry, looked up): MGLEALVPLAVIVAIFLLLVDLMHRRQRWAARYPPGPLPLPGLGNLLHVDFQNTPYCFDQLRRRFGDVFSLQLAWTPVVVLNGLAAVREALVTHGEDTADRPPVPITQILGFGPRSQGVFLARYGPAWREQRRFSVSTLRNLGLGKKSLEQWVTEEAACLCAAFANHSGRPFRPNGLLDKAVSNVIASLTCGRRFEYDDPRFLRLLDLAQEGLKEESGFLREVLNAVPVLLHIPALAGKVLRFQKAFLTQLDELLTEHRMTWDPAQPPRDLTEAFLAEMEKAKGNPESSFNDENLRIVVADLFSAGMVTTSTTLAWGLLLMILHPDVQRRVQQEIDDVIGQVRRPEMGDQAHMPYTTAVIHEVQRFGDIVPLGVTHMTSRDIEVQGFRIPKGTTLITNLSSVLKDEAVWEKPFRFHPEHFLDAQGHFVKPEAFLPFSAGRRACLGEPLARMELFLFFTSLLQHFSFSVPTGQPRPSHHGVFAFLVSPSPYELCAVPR
Cytochrome P450 3A4 (Homo sapiens), sequence (P08684 whole entry, looked up): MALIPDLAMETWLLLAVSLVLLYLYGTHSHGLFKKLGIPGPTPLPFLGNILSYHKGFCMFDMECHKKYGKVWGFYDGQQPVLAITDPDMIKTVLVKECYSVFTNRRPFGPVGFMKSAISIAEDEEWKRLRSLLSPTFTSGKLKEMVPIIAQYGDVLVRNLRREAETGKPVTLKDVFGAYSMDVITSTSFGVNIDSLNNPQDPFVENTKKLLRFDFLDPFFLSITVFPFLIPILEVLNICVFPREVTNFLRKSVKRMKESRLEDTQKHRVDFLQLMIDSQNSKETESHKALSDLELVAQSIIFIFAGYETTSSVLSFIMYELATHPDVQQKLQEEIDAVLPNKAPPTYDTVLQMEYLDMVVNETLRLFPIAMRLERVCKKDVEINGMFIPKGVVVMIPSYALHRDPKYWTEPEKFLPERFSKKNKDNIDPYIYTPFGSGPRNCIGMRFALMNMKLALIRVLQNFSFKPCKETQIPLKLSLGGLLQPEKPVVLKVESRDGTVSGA
Cytochrome P450 2C19 (Homo sapiens), sequence (P33261 whole entry, looked up): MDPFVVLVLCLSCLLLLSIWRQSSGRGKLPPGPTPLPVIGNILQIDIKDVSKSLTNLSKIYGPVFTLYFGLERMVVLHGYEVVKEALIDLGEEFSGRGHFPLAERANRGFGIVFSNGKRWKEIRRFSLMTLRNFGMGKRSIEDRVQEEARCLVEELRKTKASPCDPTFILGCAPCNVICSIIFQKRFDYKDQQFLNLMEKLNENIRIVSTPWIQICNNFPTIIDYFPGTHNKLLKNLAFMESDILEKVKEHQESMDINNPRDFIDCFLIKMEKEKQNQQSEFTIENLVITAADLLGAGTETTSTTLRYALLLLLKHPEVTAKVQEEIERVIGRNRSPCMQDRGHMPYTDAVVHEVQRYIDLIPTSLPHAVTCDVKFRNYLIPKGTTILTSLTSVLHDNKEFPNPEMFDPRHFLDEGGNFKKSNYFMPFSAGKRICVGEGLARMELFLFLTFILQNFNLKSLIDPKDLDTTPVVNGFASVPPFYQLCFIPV
Glucocorticoid receptor (Homo sapiens), sequence (P04150 whole entry, looked up, the tested form may be a part): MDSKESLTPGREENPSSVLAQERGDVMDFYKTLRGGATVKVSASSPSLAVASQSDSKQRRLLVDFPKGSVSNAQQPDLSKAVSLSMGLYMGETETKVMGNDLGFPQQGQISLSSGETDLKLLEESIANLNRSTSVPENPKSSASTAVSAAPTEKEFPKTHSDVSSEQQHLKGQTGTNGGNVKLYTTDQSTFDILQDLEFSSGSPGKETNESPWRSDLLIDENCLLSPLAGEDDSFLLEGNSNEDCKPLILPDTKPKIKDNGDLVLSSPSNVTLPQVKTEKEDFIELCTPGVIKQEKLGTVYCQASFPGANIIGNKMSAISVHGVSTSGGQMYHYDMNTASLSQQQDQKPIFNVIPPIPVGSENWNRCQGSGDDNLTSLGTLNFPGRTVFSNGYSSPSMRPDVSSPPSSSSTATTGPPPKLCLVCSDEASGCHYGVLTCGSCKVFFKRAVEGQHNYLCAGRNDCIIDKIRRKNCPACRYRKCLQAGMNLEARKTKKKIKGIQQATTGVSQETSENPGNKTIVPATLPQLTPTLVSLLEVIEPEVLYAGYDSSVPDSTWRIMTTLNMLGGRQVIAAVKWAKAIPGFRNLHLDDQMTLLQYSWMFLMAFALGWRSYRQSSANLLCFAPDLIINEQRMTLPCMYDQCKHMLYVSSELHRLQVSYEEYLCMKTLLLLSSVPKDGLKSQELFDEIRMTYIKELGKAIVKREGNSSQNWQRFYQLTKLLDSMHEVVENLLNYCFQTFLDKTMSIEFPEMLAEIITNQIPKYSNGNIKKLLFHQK
Lysosomal acid glucosylceramidase (Homo sapiens), sequence (P04062 whole entry, looked up): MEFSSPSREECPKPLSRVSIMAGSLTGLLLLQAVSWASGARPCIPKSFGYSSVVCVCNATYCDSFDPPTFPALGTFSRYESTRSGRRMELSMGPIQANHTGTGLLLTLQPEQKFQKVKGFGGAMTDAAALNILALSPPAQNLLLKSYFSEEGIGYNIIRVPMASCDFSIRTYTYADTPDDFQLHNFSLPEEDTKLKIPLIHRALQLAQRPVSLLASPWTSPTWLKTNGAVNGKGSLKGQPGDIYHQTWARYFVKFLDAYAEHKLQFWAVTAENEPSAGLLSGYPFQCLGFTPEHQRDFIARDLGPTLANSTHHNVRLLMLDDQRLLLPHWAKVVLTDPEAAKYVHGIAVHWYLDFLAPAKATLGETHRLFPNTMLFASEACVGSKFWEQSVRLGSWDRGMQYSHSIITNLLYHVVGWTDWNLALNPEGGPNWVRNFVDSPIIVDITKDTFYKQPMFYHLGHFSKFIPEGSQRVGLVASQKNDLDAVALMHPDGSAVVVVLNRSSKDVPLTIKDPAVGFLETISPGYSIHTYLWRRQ
Cytochrome P450 1A2 (Homo sapiens), sequence (P05177 whole entry, looked up): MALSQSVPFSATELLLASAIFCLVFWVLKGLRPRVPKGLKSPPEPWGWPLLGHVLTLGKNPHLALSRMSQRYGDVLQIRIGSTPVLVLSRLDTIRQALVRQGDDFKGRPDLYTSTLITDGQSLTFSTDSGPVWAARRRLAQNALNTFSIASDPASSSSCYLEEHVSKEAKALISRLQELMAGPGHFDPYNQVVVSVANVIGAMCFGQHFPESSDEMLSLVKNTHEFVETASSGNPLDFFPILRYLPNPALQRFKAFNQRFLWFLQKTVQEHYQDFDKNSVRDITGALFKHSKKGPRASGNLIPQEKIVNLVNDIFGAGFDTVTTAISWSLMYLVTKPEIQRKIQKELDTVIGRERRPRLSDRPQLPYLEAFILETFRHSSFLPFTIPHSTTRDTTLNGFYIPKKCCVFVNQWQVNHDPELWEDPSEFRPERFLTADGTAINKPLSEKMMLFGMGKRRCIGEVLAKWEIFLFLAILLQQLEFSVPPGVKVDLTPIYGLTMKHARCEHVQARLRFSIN
3',5'-cyclic-AMP phosphodiesterase 4B (Homo sapiens), sequence (Q07343 whole entry, looked up): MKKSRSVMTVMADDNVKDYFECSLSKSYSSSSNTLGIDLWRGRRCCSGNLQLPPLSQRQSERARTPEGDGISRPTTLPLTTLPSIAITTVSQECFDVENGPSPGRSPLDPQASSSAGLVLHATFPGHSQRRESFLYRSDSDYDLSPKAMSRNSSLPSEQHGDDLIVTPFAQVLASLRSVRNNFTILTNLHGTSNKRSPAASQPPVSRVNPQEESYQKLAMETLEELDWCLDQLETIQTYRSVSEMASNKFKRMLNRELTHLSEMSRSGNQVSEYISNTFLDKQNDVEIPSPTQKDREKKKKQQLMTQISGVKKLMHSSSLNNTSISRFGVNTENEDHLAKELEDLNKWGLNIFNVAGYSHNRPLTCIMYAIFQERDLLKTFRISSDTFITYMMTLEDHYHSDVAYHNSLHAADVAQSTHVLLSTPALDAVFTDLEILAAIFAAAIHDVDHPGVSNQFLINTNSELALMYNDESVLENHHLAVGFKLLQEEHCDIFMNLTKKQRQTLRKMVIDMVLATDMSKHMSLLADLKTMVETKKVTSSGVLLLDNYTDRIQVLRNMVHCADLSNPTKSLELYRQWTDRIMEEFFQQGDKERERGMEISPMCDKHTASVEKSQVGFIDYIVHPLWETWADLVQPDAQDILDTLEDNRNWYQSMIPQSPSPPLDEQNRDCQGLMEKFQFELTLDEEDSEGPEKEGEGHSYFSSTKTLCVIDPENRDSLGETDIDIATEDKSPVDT
Cytochrome P450 2C9 (Homo sapiens), sequence (P11712 whole entry, looked up): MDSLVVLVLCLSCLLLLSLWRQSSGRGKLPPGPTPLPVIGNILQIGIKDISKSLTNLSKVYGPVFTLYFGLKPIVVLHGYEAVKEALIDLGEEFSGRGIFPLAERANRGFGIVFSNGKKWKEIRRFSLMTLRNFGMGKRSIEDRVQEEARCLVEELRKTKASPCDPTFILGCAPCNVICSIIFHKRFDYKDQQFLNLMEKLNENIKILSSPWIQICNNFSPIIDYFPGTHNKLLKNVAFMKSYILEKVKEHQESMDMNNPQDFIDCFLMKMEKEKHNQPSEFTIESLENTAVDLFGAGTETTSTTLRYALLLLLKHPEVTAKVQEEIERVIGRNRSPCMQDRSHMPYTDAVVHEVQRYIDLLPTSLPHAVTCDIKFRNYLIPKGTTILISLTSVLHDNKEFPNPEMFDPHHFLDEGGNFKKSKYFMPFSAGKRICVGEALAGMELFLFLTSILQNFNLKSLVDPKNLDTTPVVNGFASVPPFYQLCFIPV

CN1CCc2ccccc2[C@@H]1Cc1ccccc1NC(=O)c1sc2ccccc2c1Cl
inactive: Potency [1] > 11.4 µM | activity change, negative = inhibition [2] -4.19% | activity, negative = inhibition [4] 4.41% | Potency [5] > 46 µM | Potency [6] > 9.22 µM | Potency [7] | Potency [8]
active: Potency [3] 5.01 µM | Potency [9] 2.51 µM

c1ccc(SCCc2ccncc2)cc1
inactive: Potency [1] > 11.4 µM | activity change, negative = inhibition [2] 9.37% | activity, negative = inhibition [4] -2.72% | Potency [5] > 46 µM | Potency [6] > 9.22 µM | Potency [8] | Potency [12]
active: Potency [3] 0.2 µM | Potency [10] 1.26 µM | Potency [11] 2.51 µM | Potency [13] 1.26 µM | Potency [9] 0.794 µM

O=C(O)c1ccccc1N[C@H](c1ccccc1)c1ccc2cccnc2c1O
active: Potency [3] 1.58 µM | Potency [9] 3.98 µM
inactive: Potency [1] > 11.4 µM | activity change, negative = inhibition [2] 0.796% | activity, negative = inhibition [4] -21.5% | Potency [5] > 46 µM | Potency [6] > 9.22 µM | Potency [7] | Potency [8]

O=C=Nc1ccc(Cc2ccc(N=C=O)cc2)cc1 (tested in a mixture with another compound)
inactive: Potency [1] > 11.4 µM | activity change, negative = inhibition [2] -8.4% | activity, negative = inhibition [4] -1.09% | Potency [7] | Potency [8]
active: Potency [3] 5.01 µM

O=C(c1cc(Br)ccc1O)c1cc(Br)ccc1O
inactive: Potency [1] > 11.4 µM | activity change, negative = inhibition [2] -21.4% | activity, negative = inhibition [4] -28% | Potency [5] > 46 µM | Potency [6] > 9.22 µM | Potency [7] | Potency [8]
active: Potency [3] 1 µM | Potency [9] 0.199 µM

CC1(C)N=C(N)N=C(N)N1c1cccc(OCc2cccc([N+](=O)[O-])c2)c1
inactive: Potency [1] > 11.4 µM | activity change, negative = inhibition [2] -5.25% | activity, negative = inhibition [4] -5.32% | Potency [5] > 46 µM | Potency [6] > 9.22 µM | Potency [7] | Potency [8] | Potency [9] | activation [14] 5.31%
active: Potency [3] 5.01 µM

Nc1cccc2nsnc12
inactive: Potency [1] > 11.4 µM | activity change, negative = inhibition [2] 20.1% | activity change, negative = inhibition [3] -15.3% [at 2.29 µM] | activity, negative = inhibition [4] 2.62% | Potency [5] > 46 µM | Potency [6] > 9.22 µM | Potency [8] | Potency [10] | Potency [13] | Potency [9]

CN(C)c1ccc(-c2nc(Nc3ccncc3)c3ccccc3n2)cc1
inactive: activity change, negative = inhibition [2] -10.7% | activity, negative = inhibition [4] -28.2% | Potency [5] > 46 µM | Potency [6] > 46 µM | Potency [8]
active: Potency [1] 3.67 µM | Potency [3] 0.501 µM | Potency [11] 7.94 µM

Clc1ccccc1NN(Cc1ccccn1)c1ccccc1Cl
active: Potency [9] 3.98 µM
inactive: Potency [1] > 11.4 µM | activity change, negative = inhibition [2] -10% | activity change, negative = inhibition [3] -22.4% [at 2.29 µM] | activity, negative = inhibition [4] -11% | Potency [5] > 46 µM | Potency [6] > 9.22 µM | Potency [7] | Potency [8]

C[C@@]12CC[C@H]3[C@H](CC=C4C[C@@H](O)CC[C@@]43C)[C@@H]1CC[C@@H]2N(CCO)CCO
inactive: Potency [1] > 11.4 µM | activity change, negative = inhibition [2] -4.05% | Potency [3] | activity, negative = inhibition [4] 18.7% | Potency [5] > 46 µM | Potency [6] > 9.22 µM | Potency [7] | Potency [8] | activation [14] 9.1%

Cc1nc2cnc(Oc3ccccc3)nc2n(CCc2ccccc2)c1=O
active: Potency [3] 3.16 µM
inactive: Potency [1] > 11.4 µM | activity change, negative = inhibition [2] 17.9% | activity, negative = inhibition [4] -2.9% | Potency [5] > 9.22 µM | Potency [6] > 46 µM | Potency [7] | Potency [12]

Cn1c(=O)c2c(nc(Cc3ccccc3)n2CC(=O)O)n(C)c1=O
inactive: Potency [1] > 11.4 µM | activity change, negative = inhibition [2] 6.03% | activity change, negative = inhibition [3] -13.2% [at 2.29 µM] | activity, negative = inhibition [4] 10.4% | Potency [5] > 46 µM | Potency [6] > 9.22 µM | Potency [7] | Potency [8] | Potency [9]

Nc1ccccc1S[C@@H](C[N+](=O)[O-])c1ccc2c(c1)OCO2
inactive: Potency [1] > 11.4 µM | activity change, negative = inhibition [2] 11.2% | activity, negative = inhibition [4] -19.6% | Potency [5] > 46 µM | Potency [6] > 9.22 µM | Potency [7] | Potency [12]
active: Potency [3] 0.631 µM | Potency [13] 3.98 µM | Potency [9] 1.58 µM

O=[N+]([O-])c1ccc([C@@H](Nc2ccccc2)c2ccc3cccnc3c2O)cc1
inactive: Potency [1] > 11.4 µM | activity change, negative = inhibition [2] -13.7% | activity change, negative = inhibition [3] -21.3% [at 2.29 µM] | Potency [5] > 46 µM | Potency [6] > 9.22 µM | Potency [7] | Potency [8]

C[C@H](CN(C)C)C(O)(c1ccccc1)c1ccccc1
inactive: Potency [1] > 11.4 µM | activity change, negative = inhibition [2] -8.88% | Potency [3] | activity, negative = inhibition [4] 8.39% | Potency [5] > 46 µM | Potency [6] > 9.22 µM | Potency [7] | Potency [8] | Potency [9]
